Assay outcomes deposited in PubChem by The Scripps Research Institute Molecular Screening Center.
The sample as a whole holds a higher share of hits than the screen did.
TbREL1 primary = TbREL1 inhibition, primary screen | AID 1117264 | 89,000 tested, 0.49% active | P86926 | inhibition, % at 9.66 µM | TbREL1 RNA ligation, FRET fluorescence;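 active means inhibition above the mean inhibition across all screened compounds plus 3 SD, cut at about 11% in these data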;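 further: 0% = plate median of test wells and 100% = NSC42067 control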
Target sequence (P86926 whole entry, looked up): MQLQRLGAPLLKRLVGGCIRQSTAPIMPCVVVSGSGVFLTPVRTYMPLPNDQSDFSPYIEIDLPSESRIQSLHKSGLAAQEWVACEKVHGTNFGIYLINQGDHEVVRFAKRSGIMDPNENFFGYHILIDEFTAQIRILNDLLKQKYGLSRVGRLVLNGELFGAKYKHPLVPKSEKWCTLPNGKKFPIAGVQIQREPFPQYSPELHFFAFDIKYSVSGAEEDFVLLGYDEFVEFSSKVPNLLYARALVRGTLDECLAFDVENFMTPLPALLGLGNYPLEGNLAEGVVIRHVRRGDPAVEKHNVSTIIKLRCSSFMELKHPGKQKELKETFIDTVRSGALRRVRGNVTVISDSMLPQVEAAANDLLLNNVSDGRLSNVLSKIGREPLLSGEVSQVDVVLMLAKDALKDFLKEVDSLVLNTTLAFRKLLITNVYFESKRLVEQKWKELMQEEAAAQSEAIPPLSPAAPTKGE
TbREL1 confirm = TbREL1 inhibition, confirmation | shares compounds with TbREL1 primary | TbREL1 RNA ligation, FRET fluorescence | inhibition, % at 9.66 µM | 390 tested, 37% active;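 active means mean inhibition across replicates above a set limit taken from the earlier primary screen, cut at about 11% in these data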;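 further: 0% = REL1 with substrate and DMSO and 100% = REL1 plus control inhibitor NSC42067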
Active calls of the source: *.

SMILES	TbREL1 primary	others
[O-]c1ccccc1-[n+]1c(-c2ccccc2)cc(-c2ccccc2)cc1-c1ccccc1	8
Cc1cc(/C=C2/C(=O)NC(=O)N(c3ccccc3)C2=O)c(C)n1-c1ccc(F)cc1	3
COCCOC(=O)c1c(N)n(Cc2ccc(OC)cc2)c2nc3ccccc3nc12	0
CC(NC(=O)OC1CC2CCC1(C)C2(C)C)P(=O)(Oc1ccccc1)Oc1ccccc1 (centres undefined)	-4
COCCCn1c(N)c(C(=O)OCCOC)c2nc3ccccc3nc21	8
COP(=O)(OC)C(C)NC(=O)OCc1ccccc1 (centres undefined)	0
Brc1ccc(-[n+]2c(-c3ccccc3)cc(-c3ccccc3)cc2-c2ccccc2)cc1	12*	TbREL1 confirm=4
COc1ccc(-c2ccc3c(c2)CN(C(=O)NC2CCCCC2)Cc2cnnn2-3)cc1	0
COC(=O)c1c(N)n(Cc2ccc(OC)cc2)c2nc3ccccc3nc12	0
CC(NC(=O)OCc1ccccc1)P(=O)(Oc1ccccc1)Oc1ccccc1 (centres undefined)	1
NC(Cc1ccc(N(CCCl)CCCl)cc1)C(=O)O (centres undefined)	7
Cc1nc2c(=O)n(C)c(=O)nc-2n(C)n1	64*	TbREL1 confirm=89*
Cc1ccc(-n2c(C)cc(/C=C3/C(=O)NC(=O)N(Cc4ccco4)C3=O)c2C)cc1	-1
CCCOC(=O)c1ccc(-[n+]2c(-c3ccccc3)cc(-c3ccccc3)cc2-c2ccccc2)cc1	10
COc1cc2c(c3oc4cccc(O)c4c(=O)c13)[C@@H]1C=CO[C@@H]1O2	2
O=C1NC(=O)C(=Cc2ccc(-c3ccc(F)cc3O)o2)C(=O)N1	16*	TbREL1 confirm=15*
C=C(C=O)CC1CC(O)[C@]2(C)OC3CC4OC5C[C@]6(C)O[C@]7(C)CCC8OC9C[C@]%10(C)OC%11C(C)=CC(=O)OC%11CC%10OC9C[C@@H](C)C8OC7CC6O[C@]5(C)C/C=C\C4OC3CC2O1 (some centres undefined)	0
CCOC(=O)[C@]12Cc3cc(Cl)ccc3[C@H]1N(C1CCCCC1)C(=O)c1cc(OC)ccc12	3
Nc1c(C(=O)NC2CCCC2)c2nc3ccccc3nc2n1CC1CCCO1 (centres undefined)	27*	TbREL1 confirm=12*
C[n+]1c(-c2ccccc2)cc(CCCCc2cc(-c3ccccc3)[n+](C)c(-c3ccccc3)c2)cc1-c1ccccc1	13*
O=C(Nc1ccccc1)N1Cc2ccccc2-n2nncc2C1	5
CN1CCC(n2nccc2N)CC1	1
O=C(CCCCCn1c(=S)[nH]c2ccccc2c1=O)N1CCC2(CC1)OCCO2	-6
CCOC(=O)[C@]12Cc3ccccc3[C@H]1N(Cc1ccccc1)C(=O)c1cc(F)c(F)cc12	6
CCCCCN1C(=O)c2cc(OC)ccc2[C@@]2(C(=O)OCC)Cc3cc(OC)ccc3[C@@H]12	6
SMILES	TbREL1 primary	others
Cc1cccc(C(C)c2cnc[nH]2)c1C (centres undefined)	1
Cc1cc(/C=C2\C(=O)NC(=O)N(Cc3ccco3)C2=O)c(C)n1-c1ccc(C(=O)O)cc1	16*	TbREL1 confirm=3
Cc1c(P(=S)(c2ccccc2)c2ccccc2)c2ccccc2n1C	4
O=C(CNCc1c(F)cccc1F)N1CCC2(CC1)OCCO2	1
O=C(NC(CCC(O)CO)P(=O)(Oc1ccccc1)Oc1ccccc1)OCc1ccccc1 (centres undefined)	-1
CC(C)CCP(=O)(O)O	2
NC(Cc1ccc(Cl)cc1)c1csc(Nc2ncccn2)n1 (centres undefined)	6
Nc1ccnn1C1CCNCC1	23*	TbREL1 confirm=5
Cc1ccc(-c2cc(-c3ccccc3)cc(-c3ccccc3)[n+]2-c2ccc(C(=O)O)cc2)cc1	-1
Nc1c(C(=O)OCC2CCCO2)c2nc3ccccc3nc2n1Cc1cccs1 (centres undefined)	4
C=C1[C@@H](C)C2[C@H](Cc3ccccc3)NC(=O)[C@]23[C@H](OC(C)=O)/C=C/[C@@](C)(O)C(=O)[C@@H](C)C/C=C/[C@H]3[C@@H]1O (some centres undefined)	-4
CCCCNC(=O)c1c(N)n(CCCOC)c2nc3ccccc3nc12	12*	TbREL1 confirm=34*
CC(NC(=O)OCc1ccccc1)[P+](=O)O (centres undefined)	0
Fc1ccc(N2Cc3ccccc3-n3nncc3C2)cc1	-1
C[N+]1=C(N)NC2=C3CCCCC3ONC2C1 (centres undefined)	6
CCOC(=O)[C@]12Cc3cc(C)ccc3[C@H]1N(C1CCCCC1)C(=O)c1ccccc12	6
Oc1ccccc1-[n+]1c(-c2ccccc2)cc(-c2ccccc2)cc1-c1ccccc1	0
O=C(Cn1ccc2ccccc2c1=O)NCC(=O)N1CCC2(CC1)OCCO2	11*
C[C@H](NC(=O)OCc1ccccc1)C(=O)NC(Cc1ccccc1)P(=O)(Oc1ccccc1)Oc1ccccc1 (some centres undefined)	3
CCCCN1CCN(C(=O)COc2cc(=O)n(C)c3ccccc23)CC1	-4
